Test results: the supplement of paper PMC10849652
Targets with a hit are over-represented here; the source holds about 7,900 in all. About 0.6% of all pairs of compound and target were hits.

Key:
Assay in all cases: log2 fold change, soluble protein after heating vs DMSO (PISA); higher = thermal stabilisation; K562 cells, 10 uM, 30 min; active = over 0.2 and 3.5 SD of the protein, either way, in both replicates (recomputed)
[1] = compound: COC1=CC=C(C=C1)CN2C=CC3=C2C=C(C=C3)C(=O)NO
In short: (§1)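 Aliquots of K562 cells (2×10^6 cells/mL) treated with 10 μM compound for 30 min were heated for 3 min over 48°C-58°C. After pooling and extraction in PBS with 0.5% NP-40 at 4°C, soluble protein from a 21,000xg, 90 min spin was quantified by TMTpro 16plex LC-MS/MS with channel sums equalised. Thermal stability is expressed against control samples, from duplicates, as a log2 fold change.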

filanesib = compound: CON(C)C(=O)N1N=C(c2cc(F)ccc2F)S[C@@]1(CCCN)c1ccccc1 [filanesib]
In short: as §1

zotarolimus = compound: CO[C@H]1C[C@@H]2CC[C@@H](C)[C@@](O)(O2)C(=O)C(=O)N2CCCC[C@H]2C(=O)O[C@H]([C@H](C)C[C@@H]2CC[C@H](n3cnnn3)[C@H](OC)C2)CC(=O)[C@H](C)/C=C(\C)[C@@H](O)[C@@H](OC)C(=O)[C@H](C)C[C@H](C)/C=C/C=C/C=C/1C [zotarolimus]
In short: as §1

idasanutlin = compound: COc1cc(C(=O)O)ccc1NC(=O)[C@@H]1N[C@@H](CC(C)(C)C)[C@](C#N)(c2ccc(Cl)cc2F)[C@H]1c1cccc(Cl)c1F [idasanutlin]
In short: as §1

alisertib = compound: COc1cc(Nc2ncc3c(n2)-c2ccc(Cl)cc2C(c2c(F)cccc2OC)=NC3)ccc1C(=O)O [alisertib]
In short: as §1

[2] = compound: COc1cc2nc(-c3cc(F)ccc3O)nc(N[C@@H]3CNC[C@H]3C(C)(C)O)c2cc1OC
In short: as §1

gefitinib = compound: COc1cc2ncnc(Nc3ccc(F)c(Cl)c3)c2cc1OCCCN1CCOCC1 [gefitinib]
In short: as §1

[3] = compound: COc1cccc2cc(-c3nc([C@H]4CC[C@H](C(=O)O)CC4)n4ncnc(N)c34)[nH]c12
In short: as §1

lapatinib = compound: CS(=O)(=O)CCNCc1ccc(-c2ccc3ncnc(Nc4ccc(OCc5cccc(F)c5)c(Cl)c4)c3c2)o1 [lapatinib]
In short: as §1

pictilisib = compound: CS(=O)(=O)N1CCN(Cc2cc3nc(-c4cccc5[nH]ncc45)nc(N4CCOCC4)c3s2)CC1 [pictilisib]
In short: as §1

Measured: log2 fold change

ARL6IP4 (UniProt Q66PJ3)
inactive: [1] -0.025 | filanesib 0.023 | zotarolimus 0.014 | idasanutlin 0.172 | alisertib -0.053 | [2] 0.002 | gefitinib -0.039 | [3] 0.05 | lapatinib -0.023 | pictilisib -0.007

ACAD9 (UniProt Q9H845)
inactive: [1] -0.005 | filanesib -0.069 | zotarolimus -0.017 | idasanutlin 0.017 | alisertib -0.012 | [2] 0.03 | gefitinib 0.016 | [3] 0.083 | lapatinib -0.015 | pictilisib 0.082

BST2 (UniProt Q10589)
inactive: [1] -0.064 | filanesib -0.05 | zotarolimus 0.041 | idasanutlin -0.044 | alisertib -0.059 | [2] -0.028 | gefitinib -0.022 | [3] 0.007 | lapatinib 0.038 | pictilisib 0.036

BRD3 (UniProt Q15059)
inactive: [1] 0.027 | filanesib 0.297 | zotarolimus -0.077 | idasanutlin -0.012 | alisertib -0.035 | [2] 0.086 | gefitinib 0.227 | [3] -0.002 | lapatinib -0.057 | pictilisib 0.081

ARMC8 (UniProt Q8IUR7)
inactive: [1] 0.056 | filanesib 0.048 | zotarolimus 0 | idasanutlin -0.016 | alisertib -0.08 | [2] -0.014 | gefitinib -0.029 | [3] -0.016 | lapatinib 0.046 | pictilisib 0.005

ADPRHL2 (UniProt Q9NX46)
inactive: [1] 0.111 | filanesib -0.08 | zotarolimus 0.022 | idasanutlin -0.06 | alisertib 0.009 | gefitinib -0.028 | [3] 0.012 | lapatinib 0.03 | pictilisib 0.078
active: [2] 0.245

ANK2 (UniProt Q01484)
UniProt Q01484, sequence (Q01484 whole entry, looked up): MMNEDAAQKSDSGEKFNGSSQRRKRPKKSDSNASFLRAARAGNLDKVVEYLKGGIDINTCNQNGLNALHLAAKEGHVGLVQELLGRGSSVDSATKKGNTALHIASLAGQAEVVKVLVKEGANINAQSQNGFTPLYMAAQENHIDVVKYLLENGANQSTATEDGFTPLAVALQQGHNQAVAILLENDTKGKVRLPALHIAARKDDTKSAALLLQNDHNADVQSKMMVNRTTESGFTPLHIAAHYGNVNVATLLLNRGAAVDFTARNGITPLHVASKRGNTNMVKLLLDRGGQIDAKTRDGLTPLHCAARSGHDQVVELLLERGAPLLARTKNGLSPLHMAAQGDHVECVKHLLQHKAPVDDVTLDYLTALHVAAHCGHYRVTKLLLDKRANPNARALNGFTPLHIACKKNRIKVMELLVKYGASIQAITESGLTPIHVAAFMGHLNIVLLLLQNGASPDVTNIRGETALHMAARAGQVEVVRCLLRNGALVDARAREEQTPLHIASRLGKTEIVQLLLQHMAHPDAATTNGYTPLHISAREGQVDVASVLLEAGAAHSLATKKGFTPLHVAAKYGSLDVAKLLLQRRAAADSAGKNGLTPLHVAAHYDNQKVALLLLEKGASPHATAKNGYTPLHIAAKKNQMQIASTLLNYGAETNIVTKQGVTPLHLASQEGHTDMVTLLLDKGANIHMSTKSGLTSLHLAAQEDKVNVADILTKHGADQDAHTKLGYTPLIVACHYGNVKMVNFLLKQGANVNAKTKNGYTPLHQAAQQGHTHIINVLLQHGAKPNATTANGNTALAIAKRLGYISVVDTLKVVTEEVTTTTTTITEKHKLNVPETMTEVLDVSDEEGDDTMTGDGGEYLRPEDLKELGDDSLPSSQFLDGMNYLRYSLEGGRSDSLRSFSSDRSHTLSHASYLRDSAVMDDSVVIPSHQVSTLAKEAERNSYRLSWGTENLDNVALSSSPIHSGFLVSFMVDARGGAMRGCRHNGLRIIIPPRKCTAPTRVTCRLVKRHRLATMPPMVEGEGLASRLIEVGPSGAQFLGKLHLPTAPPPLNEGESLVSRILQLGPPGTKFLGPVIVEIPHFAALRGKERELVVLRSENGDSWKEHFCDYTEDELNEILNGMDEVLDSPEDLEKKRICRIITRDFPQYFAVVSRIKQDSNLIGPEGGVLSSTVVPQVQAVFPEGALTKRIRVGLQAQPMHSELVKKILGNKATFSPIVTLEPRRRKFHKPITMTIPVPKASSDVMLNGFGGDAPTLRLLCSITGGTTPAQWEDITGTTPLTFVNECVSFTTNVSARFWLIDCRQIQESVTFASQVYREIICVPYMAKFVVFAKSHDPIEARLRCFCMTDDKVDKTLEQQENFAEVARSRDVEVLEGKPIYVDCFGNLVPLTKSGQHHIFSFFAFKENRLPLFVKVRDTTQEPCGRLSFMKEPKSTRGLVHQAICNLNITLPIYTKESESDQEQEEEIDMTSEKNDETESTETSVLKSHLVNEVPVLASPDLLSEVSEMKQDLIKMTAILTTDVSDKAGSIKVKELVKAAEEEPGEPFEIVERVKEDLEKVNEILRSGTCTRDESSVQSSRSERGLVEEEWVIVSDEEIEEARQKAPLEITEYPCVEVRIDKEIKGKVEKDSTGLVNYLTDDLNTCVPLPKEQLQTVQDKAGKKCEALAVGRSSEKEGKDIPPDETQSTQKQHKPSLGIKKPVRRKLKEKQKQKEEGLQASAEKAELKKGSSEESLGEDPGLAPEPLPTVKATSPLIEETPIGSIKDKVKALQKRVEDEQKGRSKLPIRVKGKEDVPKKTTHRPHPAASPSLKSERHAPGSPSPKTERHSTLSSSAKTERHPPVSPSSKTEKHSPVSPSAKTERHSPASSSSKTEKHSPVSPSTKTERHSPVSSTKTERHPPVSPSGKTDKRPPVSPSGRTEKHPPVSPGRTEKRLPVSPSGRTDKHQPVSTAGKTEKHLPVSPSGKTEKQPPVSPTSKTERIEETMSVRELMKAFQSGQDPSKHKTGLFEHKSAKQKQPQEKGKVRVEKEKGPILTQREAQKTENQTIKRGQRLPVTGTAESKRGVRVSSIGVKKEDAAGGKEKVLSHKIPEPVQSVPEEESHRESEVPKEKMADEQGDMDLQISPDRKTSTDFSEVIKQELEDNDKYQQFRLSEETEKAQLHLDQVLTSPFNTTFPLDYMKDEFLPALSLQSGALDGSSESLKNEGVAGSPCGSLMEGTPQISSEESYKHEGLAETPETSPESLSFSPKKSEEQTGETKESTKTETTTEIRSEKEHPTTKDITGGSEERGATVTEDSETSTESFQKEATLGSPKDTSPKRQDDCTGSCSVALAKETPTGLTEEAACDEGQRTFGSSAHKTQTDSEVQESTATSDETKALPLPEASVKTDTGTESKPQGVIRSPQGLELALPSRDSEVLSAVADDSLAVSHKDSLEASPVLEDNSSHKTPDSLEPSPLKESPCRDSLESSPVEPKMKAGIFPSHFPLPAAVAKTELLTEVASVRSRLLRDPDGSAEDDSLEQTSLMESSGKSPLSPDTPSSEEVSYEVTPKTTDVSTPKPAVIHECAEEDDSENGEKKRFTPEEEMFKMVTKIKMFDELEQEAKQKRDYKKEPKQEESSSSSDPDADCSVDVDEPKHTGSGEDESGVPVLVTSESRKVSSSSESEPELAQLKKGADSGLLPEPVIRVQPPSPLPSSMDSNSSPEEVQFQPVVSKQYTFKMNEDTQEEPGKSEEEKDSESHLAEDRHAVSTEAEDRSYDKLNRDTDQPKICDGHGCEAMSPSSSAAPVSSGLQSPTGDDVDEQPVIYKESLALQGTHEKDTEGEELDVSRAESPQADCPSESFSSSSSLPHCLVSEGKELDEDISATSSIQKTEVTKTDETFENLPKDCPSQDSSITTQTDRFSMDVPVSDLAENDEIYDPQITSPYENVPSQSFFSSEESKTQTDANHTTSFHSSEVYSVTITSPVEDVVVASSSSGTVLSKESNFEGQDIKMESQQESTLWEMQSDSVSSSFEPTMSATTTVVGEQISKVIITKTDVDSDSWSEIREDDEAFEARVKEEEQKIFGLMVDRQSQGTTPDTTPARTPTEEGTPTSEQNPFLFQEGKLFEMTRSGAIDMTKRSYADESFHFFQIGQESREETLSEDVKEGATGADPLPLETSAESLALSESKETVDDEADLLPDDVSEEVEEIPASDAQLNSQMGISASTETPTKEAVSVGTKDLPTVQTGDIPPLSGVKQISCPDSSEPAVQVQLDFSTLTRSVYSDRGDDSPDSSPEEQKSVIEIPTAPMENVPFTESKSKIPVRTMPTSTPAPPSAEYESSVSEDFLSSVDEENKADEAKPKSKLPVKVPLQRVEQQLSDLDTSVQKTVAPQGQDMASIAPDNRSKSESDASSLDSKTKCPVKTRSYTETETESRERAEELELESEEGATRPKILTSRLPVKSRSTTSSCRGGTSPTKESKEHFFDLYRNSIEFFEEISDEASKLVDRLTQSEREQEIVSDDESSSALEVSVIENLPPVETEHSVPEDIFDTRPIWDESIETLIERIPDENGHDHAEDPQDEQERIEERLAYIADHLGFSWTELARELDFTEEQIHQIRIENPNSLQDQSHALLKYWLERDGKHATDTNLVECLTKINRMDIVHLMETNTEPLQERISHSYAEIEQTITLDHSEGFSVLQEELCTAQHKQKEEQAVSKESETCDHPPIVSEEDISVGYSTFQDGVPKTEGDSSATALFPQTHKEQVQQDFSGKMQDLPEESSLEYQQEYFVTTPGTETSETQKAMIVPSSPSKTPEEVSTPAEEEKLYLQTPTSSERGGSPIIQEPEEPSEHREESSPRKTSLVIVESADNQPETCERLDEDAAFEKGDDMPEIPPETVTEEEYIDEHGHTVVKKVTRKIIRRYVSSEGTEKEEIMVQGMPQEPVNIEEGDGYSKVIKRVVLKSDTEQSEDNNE
inactive: [1] -0.054 | filanesib -0.052 | zotarolimus -0.05 | idasanutlin 0.083 | alisertib -0.076 | [2] -0.04 | gefitinib -0.062 | [3] 0.048 | lapatinib -0.013
active: pictilisib 0.532

AKAP8 (UniProt O43823)
inactive: [1] 0.026 | filanesib 0.035 | zotarolimus -0.105 | idasanutlin 0.052 | alisertib -0.046 | [2] -0.002 | gefitinib -0.049 | [3] 0.067 | lapatinib 0.014 | pictilisib 0.101

ATOX1 (UniProt O00244)
UniProt O00244, sequence (O00244 whole entry, looked up): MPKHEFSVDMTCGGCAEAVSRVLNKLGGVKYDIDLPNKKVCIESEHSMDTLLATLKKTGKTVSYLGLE
inactive: filanesib -0.122 | zotarolimus 0.113 | idasanutlin -0.096 | alisertib -0.062 | [2] -0.388 | gefitinib -0.036 | [3] -0.07 | lapatinib 0.314 | pictilisib -0.015
active: [1] 0.471

ADD2 (UniProt P35612)
inactive: [1] 0.047 | filanesib 0.015 | zotarolimus -0.011 | idasanutlin 0.009 | alisertib -0.081 | [2] 0.065 | gefitinib 0.003 | [3] 0.02 | lapatinib -0.026 | pictilisib 0.009

AKAP8L (UniProt Q9ULX6)
inactive: [1] 0.032 | filanesib 0.064 | zotarolimus 0.097 | idasanutlin 0.205 | alisertib 0.041 | [2] -0.212 | gefitinib 0.008 | [3] 0.001 | lapatinib 0.034 | pictilisib 0.019

ATAD3B (UniProt Q5T9A4)
inactive: [1] -0.035 | filanesib 0.089 | zotarolimus -0.064 | idasanutlin 0.081 | alisertib 0.193 | [2] -0.138 | gefitinib -0.134 | [3] -0.136 | lapatinib -0.047 | pictilisib -0.161

AP2A1 (UniProt O95782)
inactive: [1] 0.044 | filanesib 0.045 | zotarolimus 0.033 | idasanutlin 0.027 | alisertib -0.041 | [2] 0.008 | gefitinib 0.025 | [3] 0.005 | lapatinib 0.027 | pictilisib -0.042

ALG5 (UniProt Q9Y673)
inactive: [1] 0 | filanesib -0.054 | zotarolimus 0.039 | idasanutlin -0.139 | alisertib 0.675 | [2] 0.095 | gefitinib 0.023 | [3] 0.013 | lapatinib 0.046 | pictilisib 0.075

ANKRD29 (UniProt Q8N6D5)
inactive: [1] 0.339 | filanesib -0.122 | zotarolimus 0.011 | idasanutlin -0.077 | alisertib -0.044 | [2] 0.279 | gefitinib -0.066 | [3] -0.08 | lapatinib -0.126 | pictilisib 0.177

ATAD1 (UniProt Q8NBU5)
inactive: [1] 0.009 | filanesib -0.045 | zotarolimus 0.087 | idasanutlin -0.046 | alisertib -0.037 | [2] -0.014 | gefitinib 0.003 | [3] -0.029 | lapatinib 0.007 | pictilisib 0.012

ALDH1B1 (UniProt P30837)
inactive: [1] 0.051 | filanesib -0.1 | zotarolimus 0.029 | idasanutlin -0.122 | alisertib -0.045 | [2] -0.009 | gefitinib 0.091 | [3] 0.075 | lapatinib -0.003 | pictilisib 0.062

ATG4B isoform 2 (UniProt Q9Y4P1)
inactive: [1] -0.003 | filanesib -0.142 | zotarolimus 0.048 | idasanutlin -0.045 | alisertib -0.009 | [2] -0.058 | gefitinib 0.005 | [3] -0.082 | lapatinib -0.157 | pictilisib -0.311

ARGLU1 (UniProt Q9NWB6)
inactive: [1] 0.066 | filanesib 0.207 | zotarolimus 0.025 | idasanutlin 0.171 | alisertib -0.13 | [2] 0.05 | gefitinib 0.212 | [3] 0.031 | lapatinib 0.062 | pictilisib -0.027

ABITRAM (UniProt Q9NX38)
inactive: [1] 0.06 | filanesib 0.036 | zotarolimus 0.041 | idasanutlin 0.022 | alisertib 0.101 | [2] 0.006 | gefitinib 0.111 | [3] 0.139 | lapatinib 0.021 | pictilisib 0.053

BLOC1S3 (UniProt Q6QNY0)
inactive: [1] -0.013 | filanesib -0.066 | zotarolimus -0.014 | idasanutlin -0.149 | alisertib 0.005 | [2] -0.018 | gefitinib 0.048 | [3] 0.058 | lapatinib -0.007 | pictilisib 0.126

ATP1A4 (UniProt Q13733)
inactive: [1] 0.042 | filanesib 0.006 | zotarolimus 0.006 | idasanutlin 0.063 | alisertib -0.083 | [2] 0.003 | gefitinib 0.057 | [3] -0.024 | lapatinib -0.01 | pictilisib 0.016

ATR (UniProt Q13535)
active: [1] -0.267
inactive: filanesib 0.019 | zotarolimus 0.057 | idasanutlin -0.067 | alisertib -0.05 | [2] 0.031 | gefitinib 0.019 | [3] 0 | lapatinib 0.039 | pictilisib 0.112

ATP13A2 (UniProt Q9NQ11)
inactive: [1] 0.053 | filanesib -0.134 | zotarolimus 0.023 | idasanutlin 0.027 | alisertib -0.143 | [2] 0.019 | gefitinib -0.005 | [3] 0.053 | lapatinib -0.005 | pictilisib 0.066

ATG9A (UniProt Q7Z3C6)
inactive: [1] 0.008 | filanesib -0.113 | zotarolimus -0.014 | idasanutlin -0.003 | alisertib 0.064 | [2] -0.073 | gefitinib 0.011 | [3] -0.015 | lapatinib -0.045 | pictilisib 0.075

ACIN1 (UniProt Q9UKV3)
inactive: [1] 0.019 | filanesib 0.073 | zotarolimus 0.028 | idasanutlin 0.099 | alisertib -0.082 | [2] -0.062 | gefitinib 0.041 | [3] 0.006 | lapatinib 0.034 | pictilisib 0.03

AGRN (UniProt O00468)
inactive: [1] -0.068 | filanesib 0.014 | zotarolimus -0.001 | idasanutlin -0.005 | alisertib -0.043 | [2] -0.071 | gefitinib 0.118 | [3] 0.037 | lapatinib 0.018 | pictilisib 0.055

BZW1 isoform 3 (UniProt Q7L1Q6)
inactive: [1] 0.033 | filanesib -0.069 | zotarolimus 0.052 | idasanutlin -0.152 | alisertib -0.078 | [2] -0.032 | gefitinib -0.028 | [3] -0.13 | lapatinib -0.071 | pictilisib -0.071

ATP6AP1 (UniProt Q15904)
inactive: [1] -0.099 | filanesib -0.064 | zotarolimus 0.025 | idasanutlin 0.009 | alisertib 0.166 | [2] -0.068 | gefitinib -0.009 | [3] -0.057 | lapatinib 0.019 | pictilisib -0.017

ATP5ME (UniProt P56385)
inactive: [1] -0.023 | filanesib -0.053 | zotarolimus 0.002 | idasanutlin -0.024 | alisertib -0.027 | [2] -0.04 | gefitinib 0.021 | [3] 0.063 | lapatinib -0.001 | pictilisib 0.019

BRAP (UniProt Q7Z569)
inactive: [1] 0.062 | filanesib 0.02 | zotarolimus 0.01 | idasanutlin 0.028 | alisertib -0.058 | [2] -0.108 | gefitinib 0.053 | [3] -0.134 | lapatinib 0.073 | pictilisib -0.055

AKT1 (UniProt P31749)
inactive: [1] -0.001 | filanesib 0.001 | zotarolimus 0.059 | idasanutlin -0.134 | alisertib -0.07 | [2] 0.1 | gefitinib 0.025 | [3] -0.224 | lapatinib 0.135 | pictilisib 0.216

ATP12A isoform 2 (UniProt P54707)
inactive: [1] -0.034 | filanesib -0.015 | zotarolimus -0.015 | idasanutlin 0.016 | alisertib -0.008 | [2] 0.071 | gefitinib 0.032 | [3] 0.043 | lapatinib -0.074 | pictilisib 0.1

ARFGAP1 (UniProt Q8N6T3)
inactive: [1] 0.03 | filanesib 0.034 | zotarolimus 0.047 | idasanutlin 0.028 | alisertib 0.047 | [2] 0 | gefitinib -0.022 | [3] -0.015 | lapatinib -0.038 | pictilisib -0.007

ASH2L (UniProt Q9UBL3)
inactive: [1] 0.019 | filanesib 0.044 | zotarolimus 0.096 | idasanutlin 0.021 | alisertib -0.034 | [2] 0.035 | gefitinib 0.004 | [3] -0.014 | lapatinib -0.011 | pictilisib 0.039

ATP11A (UniProt P98196)
UniProt P98196, sequence (P98196 whole entry, looked up): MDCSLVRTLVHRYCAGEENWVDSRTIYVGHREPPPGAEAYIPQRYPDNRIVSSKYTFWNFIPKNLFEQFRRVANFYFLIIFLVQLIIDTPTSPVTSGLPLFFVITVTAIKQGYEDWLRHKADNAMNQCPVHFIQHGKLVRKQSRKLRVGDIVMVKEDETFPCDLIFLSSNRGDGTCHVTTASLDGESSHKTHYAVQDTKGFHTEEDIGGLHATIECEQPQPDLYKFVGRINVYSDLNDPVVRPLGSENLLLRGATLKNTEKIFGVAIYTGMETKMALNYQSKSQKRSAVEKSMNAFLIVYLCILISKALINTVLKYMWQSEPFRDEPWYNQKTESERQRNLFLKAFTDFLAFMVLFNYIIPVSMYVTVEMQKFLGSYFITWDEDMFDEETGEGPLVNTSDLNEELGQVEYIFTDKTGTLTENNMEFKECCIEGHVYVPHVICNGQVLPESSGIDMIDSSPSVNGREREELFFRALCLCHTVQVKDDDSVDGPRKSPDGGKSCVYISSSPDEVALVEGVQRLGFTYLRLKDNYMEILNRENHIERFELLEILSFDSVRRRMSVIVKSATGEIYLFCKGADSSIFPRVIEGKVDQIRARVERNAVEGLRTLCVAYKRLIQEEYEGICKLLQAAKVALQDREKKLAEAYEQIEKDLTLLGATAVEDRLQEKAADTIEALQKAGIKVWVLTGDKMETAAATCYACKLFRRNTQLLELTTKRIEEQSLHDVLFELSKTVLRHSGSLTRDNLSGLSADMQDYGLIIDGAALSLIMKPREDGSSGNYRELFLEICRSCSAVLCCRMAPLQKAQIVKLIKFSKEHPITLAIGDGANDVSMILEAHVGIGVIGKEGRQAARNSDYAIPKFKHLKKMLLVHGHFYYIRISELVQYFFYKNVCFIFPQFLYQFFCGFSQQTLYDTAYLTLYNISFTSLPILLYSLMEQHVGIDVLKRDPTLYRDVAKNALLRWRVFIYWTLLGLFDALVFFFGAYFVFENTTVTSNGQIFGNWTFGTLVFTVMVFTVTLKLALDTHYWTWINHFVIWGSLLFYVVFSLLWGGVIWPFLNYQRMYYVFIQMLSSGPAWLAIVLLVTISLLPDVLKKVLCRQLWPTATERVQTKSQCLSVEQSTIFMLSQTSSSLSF
inactive: [1] -0.027 | filanesib 0.036 | zotarolimus 0.011 | idasanutlin 0.004 | alisertib 0.23 | [2] 0.026 | gefitinib 0.057 | [3] 0.015 | lapatinib -0.033 | pictilisib 0.007

AIFM2 (UniProt Q9BRQ8)
inactive: [1] -0.019 | filanesib -0.025 | zotarolimus 0.097 | idasanutlin -0.017 | alisertib -0.078 | [2] 0.023 | gefitinib 0.096 | [3] 0.061 | lapatinib 0.135 | pictilisib 0.121

ANKZF1 (UniProt Q9H8Y5)
inactive: [1] -0.005 | filanesib 0.249 | zotarolimus 0.048 | idasanutlin 0.235 | alisertib -0.034 | [2] 0.042 | gefitinib -0.001 | [3] -0.022 | lapatinib -0.046 | pictilisib -0.002
